The campaign covered roughly 64,000 compounds. About 15 (0.02%) were called active. Only a sample is shown. Measured potencies and affinities stand elsewhere. A number with no mark means an inactive call. No rule for the calls is given here.

This experiment deals with Bcl-2-related protein A1 (Mus musculus) (UniProt Q07440). The experiment is described as follows: Bfl-1 inhibitors, primary screen, biochemical, fluorescence polarization, FITC-Bid, mouse (AID 432). The conditions noted are these: FITC-Bid BH3 peptide fluorescence polarization displacement; at 20 µM; active compounds read high.
Bcl-2-related protein A1 (Mus musculus), sequence (Q07440 whole entry, looked up): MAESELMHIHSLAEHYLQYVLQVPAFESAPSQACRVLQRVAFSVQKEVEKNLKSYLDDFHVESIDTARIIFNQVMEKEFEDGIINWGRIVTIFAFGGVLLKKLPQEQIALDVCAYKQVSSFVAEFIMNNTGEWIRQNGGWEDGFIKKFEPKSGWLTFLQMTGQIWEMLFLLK
For `NC(=O)CSc1nnc(-c2ccc(S(=O)(=O)N3CCCC3)cc2)n1Cc1ccco1`, the displacement is -5.3%.

As to `CC1CCN(CCCNC(=O)c2cc3sccc3n2C)CC1`, the displacement is 1.5%.

With `CCN1CCN(CC(=O)Nc2c(C(=O)OC)[nH]c3cccc(Cl)c23)CC1`, the displacement is -4.1%.

On to `O=C(O)c1ccc(NS(=O)(=O)c2ccc(Cl)cc2)cc1`, for which the displacement is -8.2%.

For `CCn1c(SCC(=O)OC)nc2sc3c(c2c1=O)CCC3`, the displacement is 2.2%.

Regarding `CCn1c(SC(C)C(=O)O)nc2sc3c(c2c1=O)CCC3` (stereo unspecified), the displacement was 22.5%.

`Cn1c(=O)c2ncn(CC(=O)NCCC3=CCCCC3)c2n(C)c1=O`: the displacement is -18.3%.

Regarding `COCCCNC(=O)Cn1cc2c(n1)CCCCC2`, the displacement was 5%.

Regarding `O=C(c1cccc(S(=O)(=O)N2CCCCC2)c1)N1CCOCC1`, the displacement was -1.1%.

Regarding `CS(=O)(=O)c1nc(-c2ccccc2)cc(C(F)(F)F)n1`, the displacement is 37.1%.

`COc1ccc(-c2cc(C(F)(F)F)nc(NC3CCCC3)n2)cc1OC`: the displacement was -2.6%.

`CCOC(=O)Nc1c(O)ccc2oc(C)c(-c3ccccc3)c12`: the displacement is 1.9%.

In the case of `Cc1ccc(C)c(-n2nnnc2SCC(=O)NCCC2=CCCCC2)c1`, the displacement is 8.5%.

On to `CCc1ccccc1NC1=NCC(=O)N1C1CCCCC1`, for which the displacement is 0.4%.

On to `Cc1ccc(CN2C(=O)CCC2C(=O)NC2CCCC2)cc1` (stereo unspecified), for which the displacement is -12%.

As to `Cc1cc(NC(=O)Nc2cccc3ccccc23)no1`, the displacement was -1.4%.

With `Cc1cc(O)ccc1Nc1nc2ccccc2nc1Nc1ccc(O)cc1C`, the displacement was -1.4%.

As to `CN1CCN(C2=C(Cl)C(=O)N(c3ccc(Cl)cc3)C2=O)CC1`, the displacement is 49.4%.

Consider `CN1CCN(C2=C(Cl)C(=O)N(c3cccc(Cl)c3)C2=O)CC1`, for which the displacement is 32.3%.

Take `CCSc1nnc(NC(=O)C(C)C)s1`: the displacement is 0.1%.

Take `CCSc1nnc(NC(=O)C(C)(C(F)(F)F)C(F)(F)F)s1`: the displacement is -5.7%.

Take `Cc1ccc(C2C(C#N)=C(N)SC(N)=C2C#N)c(C)c1`: the displacement was -31.9%.

In the case of `NS(=O)(=O)c1ccc(-n2nncc2C23CC4CC(CC(C4)C2)C3)cc1`, the displacement is -2.1%.

For the compound `COC(=O)C1=C(N)Oc2cc(C)n(CC3CCCO3)c(=O)c2C1c1ccc(Cl)cc1` (stereo unspecified), the displacement was -2.1%.

Consider `c1cn(-c2ncnc3sc4c(c23)CCCC4)cn1`, for which the displacement was -0.8%.

On to `O=C(NCc1ccccc1)c1c[nH]c2ccc(S(=O)(=O)Nc3ccc4c(c3)OCCO4)cc2c1=O`, for which the displacement was -3.6%.

With `O=C(Nn1c(C2CCC2)nc2ccccc2c1=O)C1CCC1`, the displacement is -9%.

As to `Cn1c(=O)[nH]c(=O)c2c1nc(Br)n2Cc1ccccc1F`, the displacement is -3.5%.

As to `CC(=O)c1ccc(OCC(O)CN2CCN(c3ccccn3)CC2)cc1` (stereo unspecified), the displacement is -0.7%.

As to `CC1=CC(C)(C)N2C(=O)C3(C(C#N)=C(N)Oc4cc(O)ccc43)c3cccc1c32` (stereo unspecified), the displacement was -2.9%.

For `O=C(Nc1ccc2c(c1)OCO2)c1cnn2c(C(F)(F)F)cc(-c3ccco3)nc12`, the displacement was 1%.

Take `COc1ccc(NC(=O)c2cnn3c(C(F)(F)F)cc(-c4ccco4)nc23)cc1OC`: the displacement is 12%.

For the compound `COc1ccccc1N1CCN(C(=O)C(C)N(c2ccc(C)c(C)c2)S(C)(=O)=O)CC1` (stereo unspecified), the displacement was -2%.

Turning to `COCCNC(=O)Cn1nc(C(F)(F)F)c(Br)c1C`, the displacement was -0.1%.

Take `CC1CCC(NC(=O)CN2CCCN(Cc3ccc(F)cc3Cl)C2=O)CC1` (stereo unspecified): the displacement is -0.5%.

On to `O=C(CN1C(=O)CC(c2ccco2)Sc2ccccc21)NCC1CCCO1` (stereo unspecified), for which the displacement is -4.3%.

On to `CCCN1CCN(C(=O)Cn2cccc2C(=O)c2ccccc2)CC1`, for which the displacement was -2.4%.

On to `COC(=O)CCC(=O)Nc1ccc(NC(C)=O)cc1`, for which the displacement was 0.3%.

For the compound `COc1ccc(OC)c(S(=O)(=O)n2nc(-c3ccccc3)cc2N)c1`, the displacement was -0.3%.

For the compound `COc1ccc(S(=O)(=O)n2nc(-c3cc(OC)c(OC)c(OC)c3)cc2N)cc1OC`, the displacement was 3.4%.

Take `CC(C)(C)Sc1nc(O)cc(=O)[nH]1`: the displacement was -4.4%.

For the compound `CN(c1ccccc1)S(=O)(=O)c1cc(C(=O)N2CCN(c3ccccn3)CC2)ccc1Cl`, the displacement was -4.6%.

With `CC1CN(C(=O)c2ccc(C(=O)c3ccccc3)cc2)CC(C)O1` (stereo unspecified), the displacement is -0.8%.

`O=C1CC2CS(=O)(=O)CC2N1C1CCCCC1` (stereo unspecified): the displacement was 2%.

Take `CCN(CC)S(=O)(=O)c1ccc(Cl)c(C(=O)NCC2CCCO2)c1` (stereo unspecified): the displacement is -6.5%.

As to `COc1cccc(-c2nc(-c3ccccc3)no2)c1`, the displacement is -9.1%.

Turning to `COc1cc(OC)cc(-c2nc(-c3cc4cc(C)ccc4nc3OC)no2)c1`, the displacement was -2%.

For `COc1nc(-c2ccccc2)ccc1-c1noc(-c2ccc(F)cc2)n1`, the displacement was -1.8%.

For the compound `COc1ccc(-c2ccc(-c3noc(-c4ccccc4)n3)c(OC)n2)cc1`, the displacement is -44.4%.

Regarding `COCCNC(=O)C(c1ccccc1)N(Cc1cccs1)C(=O)Cn1nnc2ccccc21` (stereo unspecified), the displacement is 4.1%.

Consider `CCCCCOc1ccc(C(=O)NC(CCC)C(=O)O)cc1` (stereo unspecified), for which the displacement is 0.1%.

Take `CCCn1nnc(NCc2ccc(OCc3cccs3)c(OC)c2)n1`: the displacement is 1.2%.

With `CCCNC(=O)Nc1cc(C)on1`, the displacement was -15.6%.

As for `N#Cc1cc2c(nc1SCC1COc3ccccc3O1)CCC2` (stereo unspecified), the displacement was -4.2%.

In the case of `O=C(CC(c1ccccc1O)N1CCCCC1)N1CCCCC1` (stereo unspecified), the displacement was -9.2%.

Consider `COc1ccccc1-n1cnnc1SC1CCOC1=O` (stereo unspecified), for which the displacement is -0.5%.

For the compound `O=C(CSc1nnnn1C1CCCCC1)Nc1cccc(NC(=O)c2ccco2)c1`, the displacement was 6.6%.

Turning to `Cc1c(C(=O)NCc2cccnc2)oc2c1C(=O)CC(C)(C)C2`, the displacement is -2.3%.

Take `CCCc1[nH]nc2c1C(CCc1ccccc1)C(C#N)=C(N)O2` (stereo unspecified): the displacement is -3.6%.

In the case of `Cc1nc(SCC(=O)NCC2CCCO2)c2oc3ccccc3c2n1` (stereo unspecified), the displacement was -3.4%.

Take `CC(C)(O)c1nnn(-c2ccccc2)c1C(F)(F)F`: the displacement was -3%.

For `COc1cccc(CNCC(=O)N2C(C)CCCC2C)c1` (stereo unspecified), the displacement is -0.5%.

On to `CNC(=O)c1cc2ccc(OC)cc2oc1=O`, for which the displacement is -6.1%.

On to `O=C1CCc2cc(S(=O)(=O)N3CCC(C(=O)NC4CCCc5ccccc54)CC3)ccc2N1` (stereo unspecified), for which the displacement is -5.6%.

Regarding `Cc1csc(-c2cnn(-c3ccccc3)c2NC(=O)c2ccccc2)n1`, the displacement is -3.3%.

As for `COc1cccc(-c2nn(C)c3sc(C(=O)NCc4ccccn4)cc23)c1`, the displacement is 3.4%.

Turning to `COC(=O)c1ccc(NC(=O)C2C3C=CC(O3)C2C(=O)O)cc1` (stereo unspecified), the displacement was 1.3%.

For the compound `Cc1cccc(-n2c(SCC(=O)N3CCCC3)nnc2-c2ccccn2)c1C`, the displacement is -5.2%.

In the case of `CCC/C(O)=C1\C(=O)CC(C)(C)CC1=NCCO`, the displacement was 2.8%.

Regarding `O=S(=O)(c1ccc(Br)s1)n1cccn1`, the displacement was -3.1%.

For the compound `O=C(Nc1nncs1)C1COc2ccccc2O1` (stereo unspecified), the displacement is -5%.

For the compound `O=C(NC(NCCCN1CCOCC1)(C(F)(F)F)C(F)(F)F)C1CCCCC1`, the displacement was -1.1%.

On to `Cc1nc(NCCN2CCOCC2)c2nnn(Cc3c(F)cccc3Cl)c2n1`, for which the displacement was -1.3%.

With `CCOC(=O)/C(C#N)=C(\N)C(C)C(=O)Nc1ccccn1` (stereo unspecified), the displacement was -3.2%.

With `CCOC(=O)CNC(=O)CSc1nc2cccnc2n1C1CCCCC1`, the displacement is -8.1%.

For the compound `Cn1c(NC(=O)c2cc(Br)ccc2Cl)cc(=O)n(C)c1=O`, the displacement was -6.3%.

Values taken from PubChem BioAssay AID432 (Sanford-Burnham Center for Chemical Genomics, 2006).
